# This is a sample that favours compounds with a hit; in the whole collection about 19% have one here.
# TDP1 cell noCPT: qHTS for Inhibitors of human tyrosyl-DNA phosphodiesterase 1 (TDP1): qHTS in cells in absence of CPT; DT40 Tdp1-/- hTDP1 cells, no CPT, ATP luminescence, 48 h; Potency, µM (doses to about 46.2 µM), without a hit: top-dose activity change, negative = growth inhibition, actives largely listed as inhibitors; hit rate 15% among 420,000; further: nearly all actives have a fitted effect of over 55% in size
#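 A cellular qHTS used chicken DT40 cells lacking endogenous Tdp1 but carrying stably transfected human TDP1. Compounds were applied without camptothecin, and cell growth kinetics were judged by ATP-dependent luminescence after ≥48 hr.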
# DT40 TDP1 CPT: DT40-hTDP1 cell growth loss with CPT | chicken DT40 Tdp1-/-;hTDP1 cells + 20 nM CPT, ATP luminescence, 48 h | Potency, µM (titrated, usually from 46.2 µM), for the others: at the top dose activity change, negative = growth inhibition, hits mostly inhibitors | hit rate 12% among 420,000 | AID 686979; further: nearly all actives have a fitted effect of over 55% in size
#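 Chicken DT40 Tdp1-/- cells stably complemented with human TDP1 were seeded at 400 cells/well in medium containing 20 nM camptothecin, exposed to pin-transferred compounds, and grown at 37 °C for at least 48 hr. Viability was read as ATP luminescence.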
# RORgamma inh: ROR gamma (mouse) transcription inhibition; Potency, µM (highest dose often 53.6 µM), for inactives: at the top dose activity change, negative = inhibition, hits mostly inhibitors; Drosophila S2 Gal4-RORgamma UAS-luciferase reporter, 20 h; hit rate 5.4% among 310,000; P51450; further: nearly all actives have a fitted effect of over 60% in size
# Target sequence (P51450 whole entry, looked up, the tested form may be a part): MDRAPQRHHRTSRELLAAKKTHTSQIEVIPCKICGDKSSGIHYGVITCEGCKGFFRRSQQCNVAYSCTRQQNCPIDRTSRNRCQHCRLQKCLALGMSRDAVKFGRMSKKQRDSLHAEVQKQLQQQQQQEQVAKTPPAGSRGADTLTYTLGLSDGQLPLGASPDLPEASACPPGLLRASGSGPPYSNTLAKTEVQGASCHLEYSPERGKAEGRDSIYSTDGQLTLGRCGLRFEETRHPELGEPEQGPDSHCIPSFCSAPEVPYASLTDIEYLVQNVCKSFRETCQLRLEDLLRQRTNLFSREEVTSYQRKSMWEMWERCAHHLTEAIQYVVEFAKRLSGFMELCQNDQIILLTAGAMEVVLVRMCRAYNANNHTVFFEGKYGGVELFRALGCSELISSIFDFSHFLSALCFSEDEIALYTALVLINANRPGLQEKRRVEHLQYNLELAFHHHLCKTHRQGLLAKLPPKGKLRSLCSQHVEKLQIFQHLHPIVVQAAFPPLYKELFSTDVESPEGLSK
#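 Read-out: Photinus luciferase luminescence; inhibitors lower reporter signal. Insect Schneider cells with Gal4-ROR gamma fusion under metallothionein promoter, UAS reporter; 700 uM final copper sulfate induction, 20 hr, ambient temperature.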
# TDP1 inh: inhibitors of human tyrosyl-DNA phosphodiesterase TDP1; Q9NUW8; recombinant TDP1, AlphaScreen DNA substrate cleavage; Potency, µM (series often up to 130 µM), for inactives: at the highest dose activity change, negative = inhibition, usual class: inhibitors; hit rate 0.28% among 350,000; AID 485290; further: nearly all actives have a fitted effect of over 40% in size
#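 E. coli-derived human Tdp1, 1 nM final. Cpd preinc 15 min RT; substrate 15 nM final, 5 min RT; AS bead mix 10 ug/ml final, 10 min RT. Signal loss = tyrosine-FITC cleavage. No-enzyme wells = max signal.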
# VP16 counter: Gal4-VP16 reporter inhibition counter-screen; Drosophila S2 Gal4-VP16 UAS-luciferase, luminescence, 20 h; Potency, µM (top dose mostly 53.6 µM), for inactives: at the highest dose activity, negative = inhibition, usual class: inhibitors; hit rate 3.5% among 310,000;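 further: Gal4-VP16 expression switched on by copper sulfate through the metallothionein promoter; nearly all actives have a fitted effect of over 50% in size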
# Numbers without * were called inactive; ? = inconclusive; . = no result given; [ ] = another dose, or the depositor's remark. The call rests on the fitted dose curve; in most records, active means well fitted curve in the direction sought with a large enough effect; inconclusive means small, poorly fitted or top-dose-only effect, or another doubt; inactive means no such curve, though single readings can be large; an effect the other way counts as inactive or inconclusive. On the % scale 0 is the no-effect control and ±100 the full control effect; potency means the concentration at half of the fitted maximal effect.
SMILES,TDP1 cell noCPT,DT40 TDP1 CPT,RORgamma inh,TDP1 inh,VP16 counter
O=C(NCc1ccccc1Cl)C1CCC(CNS(=O)(=O)c2ccc(Cl)cc2)CC1 (stereo not given),-12%,-28%,.,-6%,.
Cc1cc(OCCn2cc(/C(N)=N/O)c3ccccc32)ccc1Cl,?,26µM*,-18%,8%,?
O=C(NCCc1c[nH]c2ccccc12)c1ccc([N+](=O)[O-])o1,23µM*,15µM*,.,.,.
CCN1CCN(C(=S)NC(=O)c2cccc(Br)c2)CC1,?,?,.,2%,.
CN1C(=O)C2(Oc3ccccc3C3CC(c4ccccc4)=NN32)c2ccccc21 (stereo not given),?,23µM*,-43%,3%,2%
Nc1nc(=S)[nH]c2n[nH]nc12,3.5µM*,4.5µM*,.,.,.
CCC(C)[C@H](NC(=O)Nc1ccc2c(c1)OCCO2)C(=O)O (stereo not given in full),-9%,-10%,-36%,5%,-6%
CN(CCOc1ccccc1)C(=O)C1CCC(=O)N(CCCN2CCOCC2)C1 (stereo not given),-1%,6%,-2%,5%,-10%
COc1ccc(Cl)cc1NC(=O)Nc1ccc(C(=O)N2CCCC2)cc1,?,?,36%,4%,-7%
COc1cc(-n2c(=O)c3ccccc3n(Cc3cc(=O)n4ccccc4n3)c2=O)cc(OC)c1OC,?,-9%,23%,-3%,-17%
Cc1ccnc(SC2CC(=O)N(c3ccc(Cl)cc3)C2=O)n1 (stereo not given),?,-29%,?,.,?
CS(=O)(=O)N1CCN(c2ccccc2NC(=O)c2ccc(Cl)cc2)CC1,-7%,-5%,?,6%,-6%
Cc1ccc(Cn2cc(S(=O)(=O)c3ccc(C)cc3)c(=O)c3cc(F)c(N4CCCC4)cc32)cc1,?,?,.,1%,.
c1ccc(C(c2ccccc2)N2CCN(c3nc4ccccc4n4cnnc34)CC2)cc1,3.7µM*,?,-91%,5%,13µM*
Cn1c(NCC(O)c2ccccc2)nc2c1c(=O)n(Cc1ccc(Cl)cc1)c(=O)n2C (stereo not given),21µM*,16µM*,?,3%,-13%
CCOC(=O)c1ccc(Oc2ccc(C(F)(F)F)cn2)cc1,11%,-15%,26%,1%,-7%
CSc1ncccc1C(=O)Nc1ccc(OC(F)(F)F)cc1,15µM*,?,19%,2%,-8%
O=C(COC(=O)c1ccccc1Cl)Nc1cccc(S(=O)(=O)N2CCCCC2)c1,?,-23%,.,.,.
Cc1cc(C(=O)COC(=O)c2ccc[nH]c2=O)c(C)n1-c1ccccc1F,?,-17%,?,-4%,?
COc1ccc(C)cc1NC(=O)Nc1ccc(C(=O)N2CCCC2)cc1,?,26µM*,-13%,4%,13%
CCOc1cc(/C=C/c2ccc3cccc([N+](=O)[O-])c3n2)ccc1OCC(=O)N(C)C,?,23µM*,?,5%,8%
Cc1cccc(C)c1N1C(=O)CC(N(O)c2ccccc2)C1=O (stereo not given),-26%,-16%,11µM*,-7%,-1%
Fc1ccccc1Oc1nc(-c2ccncc2)nc2ccccc12,16µM*,?,-28%,9%,2%
COc1ccc(CNC(=O)Cn2cnc3c(NCc4ccccc4)ncnc32)cc1,5.8µM*,10µM*,.,1%[56.1 µM],.
O=S(=O)(c1ccc(F)cc1)N1CCN(S(=O)(=O)c2cc(F)ccc2F)CC1,?,?,1%,.,-7%
SMILES,TDP1 cell noCPT,DT40 TDP1 CPT,RORgamma inh,TDP1 inh,VP16 counter
CCc1ccc(S(=O)(=O)c2nnn(-c3ccc(F)cc3)c2N)cc1,16µM*,23µM*,.,5%,.
CCc1nnc(NC(=O)CSc2nccn2Cc2ccc(C)cc2)s1,-24%,-23%,.,0%,.
CCn1c(SCC(=O)NNC(=S)Nc2ccc(C)cc2)nnc1-c1ccc(Cl)cc1,?,?,3.5µM*,7%,1.4µM*
O=C(Cn1ncc2ccsc2c1=O)N1CCN(c2ccc(F)cc2)CC1,.,.,.,-1%,.
CCCCN(C)CCNC(=O)Cn1ncc2c3ccccc3n(CCC)c2c1=O,?,23µM*,.,-1%,.
CCOc1ccc(NC(=O)Cn2c(=O)n(Cc3nc(-c4ccccc4)no3)c(=O)c3cc4c(cc32)OCO4)cc1,-12%,-7%,.,3%,.
CCOC(=O)Cc1cc(=O)c2c(=O)n(-c3ccccc3)[nH]c2[nH]1,-24%,2%,19%,2%,-18%
CCCc1ccc(S(=O)(=O)NCCc2ccncc2)cc1,?,13µM*,24%,7%,-5%
O=S(=O)(NC1CCCC1)c1ccc(S(=O)(=O)N2CCCN(Cc3ccccc3)C2)cc1,?,-23%,-16%,6%,4%
c1coc(CNc2ncnc3c2[nH]c2ccccc23)c1,14µM*,13µM*,.,3%,.
Cc1nc(Cl)sc1C(=O)Nc1cccc(C(F)(F)F)c1,-23%,-2%,.,.,.
CC1(C(=O)NCCc2c[nH]c3ccccc23)CCN1Cc1ccccc1OC(F)F (stereo not given),?,18µM*,.,.,.
C=CCNC(=S)NNC(=O)Cn1c(-c2ccccc2)cc(=O)n2ncnc12,-1%,-7%,1%,.,4%
CCOC(=O)N1CCC(NC(=O)c2cnn(-c3ccc(C)cc3)c2-n2cccc2)CC1,26µM*,?,.,3%,.
CN(C)c1cccc(Oc2nc3c(c(=O)n(C)c(=O)n3C)n2C)c1,-11%,-9%,?,.,0%
CCC(=O)Nc1ccc(NC(=O)CSc2nnnn2-c2ccc(OC)cc2)cc1,-19%,-10%,5%,.,4%
COc1cccc(C(=O)O/N=C(\N)c2ccccn2)c1OC,7.3µM*,?,?,.,-29%
Cc1cc(C)c(C)c(S(=O)(=O)N(C)C2CCN(C)CC2)c1C,16µM*,23µM*,-14%,.,3%
O=[n+]1c2c(n([O-])c3cc(F)c(N4CCCC4)cc31)CCC2,-29%,-3%,.,.,.
Cc1ccc2cccc(S(=O)(=O)NC3CCS(=O)(=O)C3)c2n1 (stereo not given),-7%,-17%,21%,0%,-7%
COc1ccc([C@H]2CC(=O)C=C(c3cccc(Cl)c3)C2)cc1OC,?,15µM*,.,1%,.
